In the library only some 12% were active in any assay of this set; here they are far more common.
BAZ2B inh: inhibitors of human BAZ2B bromodomain; Q9UIF8; AlphaScreen BAZ2B-H3K14Ac peptide displacement; Potency, µM (highest dose often 114 µM), most hits filed as inhibitors; 360,000 tested, 4.4% active; AID 504333; note: nearly all actives have a fitted effect of over 60% in size
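Inhibition is scored as reduced AlphaScreen emission. The BAZ2B/b-H3(5-23)K14Ac complex (50 nM each) in PBS pH 7.4, 0.01% Tween-20 meets compound (up to 110 uM) for 30 min at RT before bead addition.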
JMJD2A Tudor: inhibitors of human JMJD2A Tudor domain | AID 504339 | Potency, µM (highest dose often 114 µM), hits mostly inhibitors | AlphaScreen JMJD2A-Tudor / H3K4me3 peptide binding | 390,000 tested, 4.4% active | O75164; note: nearly all actives have a fitted effect of over 50% in size
Sfp inh: inhibitors of Bacillus subtilis Sfp phosphopantetheinyl transferase | Q9F4F7 | Biochemical Sfp PPTase activity, qHTS | Potency, µM, most hits filed as inhibitors | 310,000 tested, 3.5% active;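 note: the enzyme is Sfp with the accession as filed and its product quenches rhodamine fluorescence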
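After 15 min at room temperature with compound, 15 nM Sfp received 5 uM rhodamine-CoA plus 12.5 uM BHQ-2-ybbR (50 mM Hepes pH 7.6, 10 mM MgCl2). Rate came from the fluorescence difference over 30 min, ex 525/em 598 nm.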
HP1b chromo inh: inhibitors of HP1-beta chromodomain binding to methylated histone tails. Potency, µM (highest dose often 114 µM), most hits filed as inhibitors. 390,000 tested, 0.56% active. AID 540317. AlphaScreen HP1-beta / biotin-H3K9me3 peptide binding; note: nearly all actives have a fitted effect of over 70% in size
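AlphaScreen: HP1-beta (50 nM) preformed 30 min with biotin-H3(1-18)K9me3 peptide (50 nM) in PBS pH 7.4, 0.01% Tween-20. Compound added for 30 min at RT, then streptavidin donor/nickel chelate acceptor beads (10 ug/mL) for 30 min.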
L3MBTL1 inh: inhibitors of human L3MBTL1; 230,000 tested, 0.66% active; Potency, µM (titrated, usually from 57.1 µM), actives largely listed as inhibitors; Q9Y468; AlphaScreen L3MBTL1–H3K9me1 peptide binding; note: nearly all actives have a fitted effect of over 60% in size
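Displacement of a biotinylated histone H3(1-15) peptide monomethylated at Lys9 (75 nM) from L3MBTL1 (50 nM) was measured by AlphaScreen after a 30 min room-temperature compound incubation; cefsulodin titration served as intraplate control.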
G9a block: blocks human histone lysine methyltransferase G9a. G9a H3K9 monomethylation, AlphaScreen, 2 h. 350,000 tested, 8.8% active. Potency, µM (top dose mostly 102 µM), most hits filed as inhibitors. Q96KQ7; note: nearly all actives have a fitted effect of over 75% in size
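Signal arises when biotinylated H3K9 peptide, once monomethylated, bridges streptavidin donor and antibody-captured acceptor beads. Enzyme at 20 nM was preincubated 15 min with test compounds; peptide 500 nM and SAM 20 uM then reacted for 2 h.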
A number is an active result; - = inactive; ? = inconclusive; . = no result shown; ! = not confirmed by another sample; [ ] = dose if it differs, or a comment. Calls come from the whole dose curve; as a rule, active = well fitted curve in the direction sought with a large enough effect; inconclusive = small, poorly fitted or top-dose-only effect, or another doubt; inactive = no such curve, though single readings can be large; an effect the other way counts as inactive or inconclusive.

SMILES	BAZ2B inh	JMJD2A Tudor	Sfp inh	HP1b chromo inh	L3MBTL1 inh	G9a block
CN(C)c1ccc(/C(=N\O)c2ccccc2)cc1	-	50.1µM	-	-	-	14.1µM
Nc1ccc(S(=O)(=O)N2CCCC2C(=O)O)cc1 (configuration not stated)	-	-	79.4µM	-	.	-
Cc1ccc(CN2CCN(/N=C/c3cc(Br)ccc3F)CC2)cc1	50µM	?	-	-	-	56µM
O=C(Cc1nnc(CNC(=O)c2ccccc2)o1)Nc1cc(C(F)(F)F)ccc1Cl	.	-	.	.	.	.
NC(=O)c1cccnc1Oc1ccc(Cl)cc1	-	-	-	-	-	.
COc1ccc(S(=O)(=O)N2CCN(Cc3c[nH]c4ccccc34)CC2)cc1	-	-	-	-	-	-
Cc1ccc2c(CC(=O)NCc3ccccc3)coc2c1C	-	-	.	-	.	-
CCN1CCN(Cc2ccc(NC(=O)c3ccc(C)c(NC(=O)c4nccn4C)c3)cc2C(F)(F)F)CC1	-	-	-	-	.	-[12.7 µM]
COc1ccccc1NC(=O)c1ccc(-c2nc(COc3ccc(C)cc3)c(C)o2)cc1	-	-	.	-	.	?
Cc1ccc(CN2C(=O)C3CCCN3c3ccc(C#N)cc32)cc1 (configuration not stated)	-	.	-	.	-	20µM
CC1=Nc2ncnn2C(c2ccccc2)/C1=N\O (configuration not stated)	?	-	-	-	-	50µM
COc1ccc(C(=O)NCC(=O)N2CCCC(C)C2)cc1OC (configuration not stated)	.	-	-	-	-	-
COC(=O)c1ccc(NC(=S)NC(=O)C2CCC2)cc1	-	-	-	-	.	79µM
C/C(=C/CCC(C)C1CCC2(C)C3CCC4C(C)(C)C(=O)CCC4(C)C3=CCC12C)C(=O)O (configuration not stated)	50µM	.	-	.	.	-
Cc1cc(C)c(S(=O)(=O)Nc2ccc(-c3cn4ccccc4n3)cc2)c(C)c1	?	?	-	-	.	?
O=[N+]([O-])c1ccc(-c2nc(C(Cl)Cl)c3ccccc3n2)cc1	?	-	-	-	-	22µM
COc1ccccc1CNc1cc(C)nc2nc(-c3ccc(C)cc3)nn12	-	-	.	-	.	-
COc1ccc(-c2ccc(C(=S)N3CCN(C(C)=O)CC3)o2)cc1	?	?	13µM	?	-	6.3µM
CC(=O)NNC(=O)c1sc(=S)n2c1[nH]c(=O)c1sccc12	-	79.4µM	17.8µM	?	-	12.6µM
O=C(Cn1cnc2ccccc2c1=O)Nc1nc2ccccc2s1	-	-	-	-	-	44.7µM
Cc1c(Cl)cccc1NC(=O)Nc1c(C)n(C)n(-c2ccccc2)c1=O	-	-	-	-	.	79µM
CCOC(=O)C1CCCN(c2nc3c(S(=O)(=O)c4ccc(C)c(C)c4)nnn3c3ccc(Cl)cc23)C1 (configuration not stated)	-	-	.	-	.	-
C#CCOCCOCCOCCNc1nc(N2CCN(C(=O)CCCCCCCCCCNC(=O)[C@@H](CCSC)n3cc(CCO)nn3)CC2)nc(N2CCN(C(=O)CCCCCCCCCCNC(=O)[C@H](CO)n3cc(CCCCCN)nn3)CC2)n1	?	79µM	.	?	-	-[2.33 µM]
COc1ccc(CCC(=O)NCc2nc3cccnc3n2Cc2ccccc2)cc1	-	-	.	-	.	-
CCOC(=O)C1C(c2ccc3c(c2)OCO3)NC(=O)NC1(O)C(F)(F)F (configuration not stated)	-	18µM	-	-	.	-[2.33 µM]
SMILES	BAZ2B inh	JMJD2A Tudor	Sfp inh	HP1b chromo inh	L3MBTL1 inh	G9a block
COCCN(CCOC)S(=O)(=O)c1ccc(C(=O)Nc2nnc(C)o2)cc1	14µM	28µM	89µM	-	.	7.1µM
COc1ccc2ccccc2c1C1CC(=O)N2CN(C)CSC2=C1C#N (configuration not stated)	?	28µM	7.9µM	?	-	1.6µM
CCN(C(=O)c1nn(-c2ccc(OC)c(Cl)c2)c(=O)c2c1c1ccccc1n2C)c1cc(OC)ccc1OC	.	-	.	-	.	?
Nc1c(C(=O)c2ccc(Br)s2)oc2ccccc12	-	-	-	-	-	45µM
COc1ccc(Cl)cc1NC(=O)COC(=O)CC(C)(C)CC1=NS(=O)(=O)c2ccccc2N1	-	-	.	-	.	-
COc1ccc(S(=O)(=O)N2CCOCC2)cc1NC(=O)Cc1cccs1	-	-	.	-	-	-[2.33 µM]
COCCn1c(=N)c(C(=O)NC2CCCC2)cc2c(=O)n3cc(C)ccc3nc21	-	-	.	-	.	-
CCc1cc(=O)[nH]c(SCc2nc(-c3ccccc3)no2)n1	-	-	.	-	.	-
COc1cccc(C2c3c(ncn(CCN4CCOCC4)c3=N)Oc3ccc4ccccc4c32)c1 (configuration not stated)	.	-	.	.	.	.
COc1ccc(C(=O)CCC(=O)Nc2ccc(C)c(Cl)c2)cc1	-	-	.	-	.	-
CCOc1cc(/C=C2/C(=O)ON=C2C)ccc1OCc1ccccc1F	?	?	20µM	-	-	?
CCNc1nc(NCC)n2c(SCC(=O)Nc3ccc(C)c(C)c3)nnc2n1	50.1µM	-	.	-	28.2µM	3.55µM
COCCCN1C(=O)C(=O)/C(=C(/O)c2ccccc2)C1c1ccc(N(C)C)cc1 (configuration not stated)	?	?	-	-	-	44.7µM
CCOC(=O)N1CCN(CC(=O)c2c[nH]c3ccc(F)cc23)CC1	-	.	-	.	.	50.1µM
N#Cc1c(Cl)nc(-c2ccncc2)nc1-c1ccccc1	79.4µM	?	-	-	.	28.2µM
CSc1ccccc1OCc1cc(C(=O)NCCCn2nc(C)cc2C)no1	-	-	-	-	.	.
Cn1c(=O)c2[nH]c(CN3CCCCC3)nc2n(C)c1=O	.	4µM	.	?	.	.
CCC(=O)N(Cc1ccco1)c1nc(-c2ccc(OC)cc2)cs1	-	-	-	-	?	-
Cc1ccc(C)n1-c1cccc(S(=O)(=O)N2CCOCC2)c1	-	-	-	-	.	-
CCc1nnc(N/N=C/c2cc(Br)c(O)cc2O)n1N	50µM	79µM	50µM	-	-	50µM
CC1CCCC(C)N1C(=O)c1cc(-c2ccco2)on1 (configuration not stated)	-	-	-	-	.	50µM
C[N+](C)(C)CCCN1C(=O)CCCC1=O	?	56µM	-	-	-	-
O=C1c2ccccc2C(=O)N1c1cnc2ccccc2c1	.	-	.	.	.	.
COc1ccc(C2C(C(=O)c3cccs3)=C(O)C(=O)N2c2nncs2)cc1 (configuration not stated)	?	?	-	-	-	45µM
COc1ccc(CCNC(=O)c2ccc(-c3ccc([N+](=O)[O-])cc3Cl)o2)cc1	-	?	50µM	-	-	35µM
c1ccc(NC2=Nc3cccc4cccc2c34)cc1	?	-	-	-	.	25.1µM
O=C(c1ccccc1)n1c(=S)nc2ccccn21	-	-	-	-	-	?
CCOc1ccccc1N=Cc1c(O)c2ccccc2oc1=O	-	-	-	-	-[2.29 µM]	-[0.501 µM]
CN1CCN(CC(=O)N/N=C\c2c[nH]c3ccccc23)CC1	-	.	?	.	-	15.8µM
O=C1CCc2cc(S(=O)(=O)NCc3ccccc3)ccc2N1	.	-	.	.	.	.
